# Measurements reported in PubChem BioAssay (Tox21).
# Inconclusive results are not listed. A call without a number means that no potency is given here. Active and inactive are the calls of the source. Unless noted, calls come from the whole dose curve. Square brackets hold non-standard residues; d marks the D form. Peptide text beside a SMILES is read from it. pGlu = O=C1CC[C@@H](C(=O)O)N1
# How the values were obtained:
# [1] = Nuclear factor erythroid 2-related factor 2/antioxidant responsive element (Nrf2/ARE) small molecule agonists: qHTS cell viability counter screen in human keratinocytes (AID 1919968; active = well fitted curve in the direction sought with a large enough effect in the repeat runs; an effect the other way counts as inactive or inconclusive; note: nearly all actives have a fitted effect of over 55% in size; note: potency is the fitted concentration of half-maximal effect)
# Procedure, shortened: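 KeratinoSens cells (HaCaT keratinocytes stably carrying an ARE-luciferase reporter) were seeded at 1,500 cells/well and rested 5 h at 37 C/5% CO2. They were then exposed to compounds in DMSO for 23 h. Viability was read by CellTiter-Fluor fluorescence after 1 h.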
# [2] = Nuclear factor erythroid 2-related factor 2/antioxidant responsive element (Nrf2/ARE) small molecule agonists: luciferase reporter gene qHTS assay in human keratinocytes (AID 1919969); note: nearly all actives have a fitted effect of over 35% in size; note: potency is the fitted concentration of half-maximal effect
# [3] = target: Gonadotropin-releasing hormone receptor (Homo sapiens) (UniProt P30968); test: Human gonadotropin-releasing hormone receptor (GnRHR) small molecule agonists, calcium flux assay in GnRHR-HEK293 cells (AID 1920063); note: nearly all actives have a fitted effect of over 35% in size; note: potency is the fitted concentration of half-maximal effect
# Procedure, shortened: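 HEK293 cells stably expressing human GnRHR were plated 18 h at 37 °C, loaded with calcium dye 1 h at 37 °C, then given compound in agonist mode; fluorescence (Ex/Em 480/540) read kinetically for 3 min at 1 s intervals.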
# [4] = p53 small molecule agonists, cell-based qHTS assay with human liver microsomes (AID 1963577);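 note: p53 response element beta-lactamase reporter cells with liver microsomes plus NADPH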
# Procedure, shortened: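 Metabolically competent format: test substances, human liver microsomes and NADPH (both 0.5 mg/mL final) incubated with p53RE-bla cells 16 h at 37 C. Beta-lactamase reporter signal then quantified by fluorescence.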
# [5] = p53 small molecule agonists, cell-based qHTS assay with human liver microsomes: qHTS cell viability counter screen (AID 1963579); note: nearly all actives have a fitted effect of over 45% in size; note: potency is the fitted concentration of half-maximal effect
# Procedure, shortened: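 Tox21 library compounds, delivered from DMSO stocks, were tested on p53RE-bla cells together with 0.5 mg/mL human liver microsomes and 0.5 mg/mL NADPH (final) over 16 h at 37 C; CellTiter-Glo luminescence served as the cytotoxicity measure.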
# [6] = p53 small molecule agonists, cell-based qHTS assay with rat liver microsomes: qHTS cell viability counter screen (AID 1963580); note: nearly all actives have a fitted effect of over 45% in size; note: potency is the fitted concentration of half-maximal effect
# Procedure, shortened: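 p53RE-bla HCT-116 cells (4,000/well) rested 5 h at 37 C, then given Tox21 compounds in DMSO with rat liver microsomes (0.5 mg/mL final) plus NADPH (0.5 mg/mL final) for 16 h at 37 C. Viability read by CellTiter-Glo luminescence after 30 min at room temperature.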
# [7] = p53 small molecule agonists, cell-based qHTS assay: qHTS cell viability counter screen (AID 1963581); note: nearly all actives have a fitted effect of over 45% in size
# Procedure, shortened: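 p53RE-bla HCT-116 cells were exposed to compounds for 16 h at 37 C; after the beta-lactamase FRET read in the same wells, CellTiter-Glo was added and luminescence (intracellular ATP) read after 30 min at room temperature.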
# [8] = target: 5-hydroxytryptamine receptor 2A (Homo sapiens) (UniProt P28223); test: 5-hydroxytryptamine receptor 2A (HTR2A) small molecule antagonists, cell-based qHTS assay (AID 1963586); note: nearly all actives have a fitted effect of over 45% in size; note: potency is the fitted concentration of half-maximal effect
# Procedure, shortened: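 Antagonist-mode intracellular calcium assay: DOI (4 nM) added after 5 min compound pre-incubation at room temperature to dye-loaded HTR2A-CHO cells. Fluorescence followed for 3 min, sampled every second.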
# [9] = target: 5-hydroxytryptamine receptor 2A (Homo sapiens) (UniProt P28223); test: 5-hydroxytryptamine receptor 2A (HTR2A) small molecule agonists, cell-based qHTS assay (AID 1963587); note: nearly all actives have a fitted effect of over 30% in size; note: potency is the fitted concentration of half-maximal effect
# Procedure, shortened: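 HTR2A-CHO cells, plated 18 h at 37 C/5% CO2, dye-loaded 1 h at 37 C; compounds in DMSO added by pin tool (agonist mode). Intracellular calcium flux read as kinetic fluorescence on FDSS over 2 min at 1 s intervals.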
# [10] = target: Muscarinic acetylcholine receptor M1 (Homo sapiens) (UniProt P11229); test: Cholinergic receptor muscarinic 1 (CHRM1) small molecule antagonists, cell-based qHTS assay (AID 1963588); note: nearly all actives have a fitted effect of over 40% in size; note: potency is the fitted concentration of half-maximal effect
# Procedure, shortened: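 CHRM1-CHO calcium-flux assay, antagonist mode. Cells were seeded 18 h, dye-loaded 1 h at 37 C and given compound for 5 min at RT, then acetylcholine was added at 50nM. FDSS fluorescence was read 3 min; 15 concentrations, three runs.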
# [11] = target: Muscarinic acetylcholine receptor M1 (Homo sapiens) (UniProt P11229); test: Cholinergic receptor muscarinic 1 (CHRM1) small molecule agonists, cell-based qHTS assay (AID 1963589); note: nearly all actives have a fitted effect of over 35% in size
# Procedure, shortened: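 CHO cells stably expressing human CHRM1, seeded 18 h at 37 C/5% CO2, dye-loaded 1 h at 37 C, then given compound in agonist mode; intracellular calcium fluorescence read kinetically at 1 s intervals. Fifteen concentrations, three independent runs.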
# [12] = cAMP Responsive Elements (CRE) small molecule agonists, cell-based qHTS assay (AID 1963590)
# Procedure, shortened: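 CRE-bla HEK 293T cells in DMEM with 10% dialyzed FBS, NEAA, pyruvate and 25 mM HEPES were plated 18 h at 37 C/5% CO2, then exposed to compounds in DMSO for 3 h before LiveBLAzer B/G FRET substrate addition.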
# [13] = target: D(2) dopamine receptor (Homo sapiens) (UniProt P14416); test: Dopamine D2 receptor (DRD2) small molecule agonists, cell-based qHTS assay (AID 1963594); note: nearly all actives have a fitted effect of over 35% in size
# Procedure, shortened: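 HEK293 cells stably expressing DRD2 were cultured 24 h at 37 C, then given Ro20-1724 (0.1 mM final) and compounds for 10 min at room temperature. NKH477 (200nM) was then added for 30 min. cAMP was read by HTRF.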
# [14] = target: D(2) dopamine receptor (Homo sapiens) (UniProt P14416); test: Dopamine D2 receptor (DRD2) small molecule antagonists, cell-based qHTS assay (AID 1963595; active = well fitted inhibition curve with a large enough effect in the signal ratio in the repeat runs, with a control signal flat; the % refers to the signal ratio; note: potency is the fitted concentration of half-maximal effect)
# Procedure, shortened: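 Antagonism was scored as restored cAMP in HEK293-DRD2 cells. These cells were stimulated with 200 nM NKH477 and 12 nM quinpirole for 30 min at room temperature, in the presence of 0.1 mM Ro20-1724.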
# [15] = target: KiSS-1 receptor (Homo sapiens) (UniProt Q969F8); test: Human kisspeptin (KISS1R) small molecule agonists, calcium flux assay in KISS1R-HEK293 cells (AID 1920064; active = well fitted curve in the direction sought with a large enough effect in the repeat runs; an effect the other way counts as inactive or inconclusive)
# Procedure, shortened: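 HEK293 cells stably expressing human KISS1R were plated 18 h at 37 °C, loaded with calcium dye for 1 h at 37 °C, then given compound by pin tool. Fluorescence (Ex/Em 480/540) was read kinetically for 3 min.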
# [16] = G protein-coupled receptor (GPCR) small molecule agonists, calcium flux assay: HEK293 wild type cell line counter screen (AID 1920065)
# Procedure, shortened: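 Cells were plated and cultured 18 h at 37 C/5% CO2, then loaded with calcium dye for 1 h at 37 C. Compounds in DMSO were pin-transferred in agonist mode, and fluorescence (Ex/Em 480/540) was read kinetically for 3 min at 1 s intervals.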
# [17] = p53 small molecule agonists, cell-based qHTS assay with rat liver microsomes (AID 1963578)
# Procedure, shortened: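 Each plate received p53RE-bla cells, then compound, then rat liver microsomes and NADPH (both 0.5 mg/mL final). Plates were held 16 h at 37 C, and beta-lactamase activity was detected with LiveBLAzer over 2 h.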
# [18] = cAMP Responsive Elements (CRE) small molecule antagonists, cell-based qHTS assay (AID 1963591; active = well fitted inhibition curve with a large enough effect in the signal ratio in the repeat runs, not every such curve was filed as active; the % refers to the signal ratio)
# Procedure, shortened: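 CRE-bla HEK293T cells were plated 18 h at 37 °C/5% CO2, pinned with compound in DMSO, then stimulated with NKH477 at 0.25 uM final for 3 h. LiveBLAzer B/G FRET substrate was added and plates incubated 2 h at room temperature.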
# [19] = target: Beta-2 adrenergic receptor (Homo sapiens) (UniProt P07550); test: Adrenergic beta2 receptor (ADRB2) small molecule antagonists, cell-based qHTS assay (AID 1963592); note: nearly all actives have a fitted effect of over 50% in size; note: potency is the fitted concentration of half-maximal effect
# Procedure, shortened: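 Cells (CHO, stable ADRB2 overexpression) incubated 18-20hr at 37C; compounds added from DMSO; agonist mix (1nM isoproterenol, 100uM IBMX, 25uM Ro-20-1724) added; 0.5hr RT; d2-cAMP and anti-cAMP-cryptate added; 1hr RT; 665/615 nm read.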
# [20] = target: Beta-2 adrenergic receptor (Homo sapiens) (UniProt P07550); test: Adrenergic beta2 receptor (ADRB2) small molecule agonists, cell-based qHTS assay (AID 1963593);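 note: CHO cells stably overexpressing human ADRB2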
# Procedure, shortened: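 CHO cells stably over-expressing ADRB2 were plated overnight at 37C, then dosed with compounds plus a stimulation mix containing 100uM IBMX and 25uM Ro-20-1724 for 0.5hr at room temperature. cAMP was measured by HTRF competition, 1hr.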
# KiSS-1 receptor (Homo sapiens), sequence (Q969F8 whole entry, looked up): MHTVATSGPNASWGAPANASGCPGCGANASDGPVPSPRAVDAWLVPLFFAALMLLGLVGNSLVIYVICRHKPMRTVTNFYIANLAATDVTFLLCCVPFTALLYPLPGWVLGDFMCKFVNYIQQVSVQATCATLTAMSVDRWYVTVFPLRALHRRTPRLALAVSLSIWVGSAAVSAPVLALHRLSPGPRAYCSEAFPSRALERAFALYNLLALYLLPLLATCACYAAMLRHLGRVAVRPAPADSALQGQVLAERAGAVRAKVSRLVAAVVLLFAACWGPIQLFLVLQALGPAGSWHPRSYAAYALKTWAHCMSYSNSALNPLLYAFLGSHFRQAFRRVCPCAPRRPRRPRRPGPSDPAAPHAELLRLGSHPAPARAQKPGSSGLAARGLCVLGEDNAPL
# D(2) dopamine receptor (Homo sapiens), sequence (P14416 whole entry, looked up): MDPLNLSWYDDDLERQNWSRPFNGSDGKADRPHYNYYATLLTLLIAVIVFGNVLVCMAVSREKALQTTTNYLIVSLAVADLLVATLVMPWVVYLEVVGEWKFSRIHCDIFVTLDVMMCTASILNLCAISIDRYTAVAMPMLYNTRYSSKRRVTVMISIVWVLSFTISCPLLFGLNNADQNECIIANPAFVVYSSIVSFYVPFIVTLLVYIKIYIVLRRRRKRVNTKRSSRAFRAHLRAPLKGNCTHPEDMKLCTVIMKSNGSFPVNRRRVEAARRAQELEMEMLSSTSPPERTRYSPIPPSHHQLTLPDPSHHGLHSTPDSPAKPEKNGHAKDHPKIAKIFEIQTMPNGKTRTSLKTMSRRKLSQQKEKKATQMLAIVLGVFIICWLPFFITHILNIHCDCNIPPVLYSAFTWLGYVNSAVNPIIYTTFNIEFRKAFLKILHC
# Gonadotropin-releasing hormone receptor (Homo sapiens), sequence (P30968 whole entry, looked up): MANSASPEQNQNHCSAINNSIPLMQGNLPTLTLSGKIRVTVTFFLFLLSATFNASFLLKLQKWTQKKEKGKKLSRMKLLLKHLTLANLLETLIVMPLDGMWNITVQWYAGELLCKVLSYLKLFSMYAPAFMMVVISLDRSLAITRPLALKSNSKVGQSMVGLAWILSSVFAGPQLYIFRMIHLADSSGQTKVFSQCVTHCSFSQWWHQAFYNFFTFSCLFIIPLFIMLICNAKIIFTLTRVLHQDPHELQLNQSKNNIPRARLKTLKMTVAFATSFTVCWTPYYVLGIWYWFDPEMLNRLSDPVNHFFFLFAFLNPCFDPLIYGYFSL
# Muscarinic acetylcholine receptor M1 (Homo sapiens), sequence (P11229 whole entry, looked up): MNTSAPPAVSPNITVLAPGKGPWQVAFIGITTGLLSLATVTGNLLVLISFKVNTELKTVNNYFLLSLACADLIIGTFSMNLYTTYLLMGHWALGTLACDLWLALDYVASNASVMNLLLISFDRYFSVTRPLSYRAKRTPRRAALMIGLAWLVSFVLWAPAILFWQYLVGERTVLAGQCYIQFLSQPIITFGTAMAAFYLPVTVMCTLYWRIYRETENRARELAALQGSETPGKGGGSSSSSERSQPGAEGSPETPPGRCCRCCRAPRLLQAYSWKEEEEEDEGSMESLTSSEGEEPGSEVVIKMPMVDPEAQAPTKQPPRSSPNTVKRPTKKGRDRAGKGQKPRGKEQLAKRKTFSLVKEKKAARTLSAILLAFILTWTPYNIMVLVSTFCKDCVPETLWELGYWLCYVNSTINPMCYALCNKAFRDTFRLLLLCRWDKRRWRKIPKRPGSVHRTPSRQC
# Beta-2 adrenergic receptor (Homo sapiens), sequence (P07550 whole entry, looked up): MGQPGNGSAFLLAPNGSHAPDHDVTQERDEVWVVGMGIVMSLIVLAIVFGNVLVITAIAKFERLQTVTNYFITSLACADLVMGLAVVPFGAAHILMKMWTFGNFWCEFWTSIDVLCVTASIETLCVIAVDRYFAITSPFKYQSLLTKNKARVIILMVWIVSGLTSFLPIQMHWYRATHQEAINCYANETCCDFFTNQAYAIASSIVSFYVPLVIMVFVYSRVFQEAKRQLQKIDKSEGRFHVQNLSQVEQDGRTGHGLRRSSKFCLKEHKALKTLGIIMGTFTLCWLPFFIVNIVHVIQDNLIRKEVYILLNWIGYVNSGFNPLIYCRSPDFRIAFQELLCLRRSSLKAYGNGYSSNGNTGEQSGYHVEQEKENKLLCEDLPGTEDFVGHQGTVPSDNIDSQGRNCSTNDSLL
# 5-hydroxytryptamine receptor 2A (Homo sapiens), sequence (P28223 whole entry, looked up): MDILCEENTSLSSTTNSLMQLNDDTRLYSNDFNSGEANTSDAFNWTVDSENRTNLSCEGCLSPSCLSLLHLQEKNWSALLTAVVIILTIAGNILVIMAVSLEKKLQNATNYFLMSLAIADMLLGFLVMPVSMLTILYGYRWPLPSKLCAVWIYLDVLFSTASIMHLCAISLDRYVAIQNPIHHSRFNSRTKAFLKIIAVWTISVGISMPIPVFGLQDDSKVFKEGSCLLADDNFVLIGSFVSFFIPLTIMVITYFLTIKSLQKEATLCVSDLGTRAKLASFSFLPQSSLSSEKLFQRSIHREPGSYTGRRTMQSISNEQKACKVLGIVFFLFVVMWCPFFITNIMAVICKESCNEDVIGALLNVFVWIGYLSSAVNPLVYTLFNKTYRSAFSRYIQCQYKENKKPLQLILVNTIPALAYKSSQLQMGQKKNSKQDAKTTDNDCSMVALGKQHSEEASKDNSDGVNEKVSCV
Structure (SMILES),Potency [1],Potency [2],Potency [3],Potency [4],Potency [5],Potency [6],Potency [7],Potency [8],Potency [9],Potency [10],Potency [11],Potency [12],Potency [13],Potency [14],Potency [15],Potency [16],Potency [17],Potency [18],Potency [19],Potency [20]
C/C(=C\c1ccc(C(=O)O)cc1)c1ccc2c(c1)C(C)(C)CCC2(C)C,inactive,inactive,inactive,inactive,inactive,inactive,inactive,inactive,inactive,inactive,inactive,inactive,inactive,inactive,,,,,,
Cc1nc(N)nc(N)c1-c1ccc(Cl)c(Cl)c1,inactive,inactive,,inactive,inactive,inactive,,inactive,inactive,7.29 µM (active),inactive,inactive,inactive,inactive,inactive,inactive,inactive,inactive,inactive,
COc1cccc2c1C(=O)c1c(O)c3c(c(O)c1C2=O)C[C@@](O)(C(=O)CO)C[C@@H]3O[C@H]1C[C@H](N)[C@H](O[C@@H]2CCCCO2)[C@H](C)O1,9.44 µM (active),2.66 µM (active),,inactive,inactive,3.97 µM (active),inactive,,10.7 µM (active),inactive,inactive,inactive,,,inactive,inactive,inactive,,inactive,
Cc1[nH]cnc1C[C@H]1CCc2c(C)c3ccccc3n2C1=O,inactive,inactive,,inactive,inactive,inactive,inactive,1.46 µM (active),42.6 µM (active),25.9 µM (active),inactive,inactive,inactive,53.1 µM (active),inactive,inactive,inactive,inactive,23.7 µM (active),
CCCCCCCCCCCCCCCCCC[N+](C)(C)C,61.3 µM (active),inactive,,inactive,40.9 µM (active),,,inactive,34.8 µM (active),,inactive,,,inactive,inactive,inactive,inactive,,,
CCNC(=O)[C@@H]1CCCN1C(=O)[C@H](CCCN=C(N)N)NC(=O)[C@H](CC(C)C)NC(=O)CNC(=O)[C@H](Cc1ccc(O)cc1)NC(=O)[C@H](CO)NC(=O)[C@H](Cc1c[nH]c2ccccc12)NC(=O)[C@H](Cc1cnc[nH]1)NC(=O)[C@@H]1CCC(=O)N1 ([pGlu]HWSYGLRP-NHEt),inactive,inactive,,inactive,inactive,inactive,inactive,,,,,inactive,inactive,inactive,inactive,inactive,inactive,inactive,inactive,
O=S(=O)(O)c1cc(Cl)c(Cl)cc1Cl,inactive,inactive,,inactive,inactive,inactive,inactive,inactive,,inactive,,,inactive,inactive,inactive,inactive,inactive,inactive,inactive,
Cc1ccc(S(=O)(=O)C(I)I)cc1,27.3 µM (active),6.11 µM (active),38.9 µM (active),inactive,,,inactive,inactive,54.9 µM (active),18.8 µM (active),,,inactive,30.6 µM (active),,,inactive,,inactive,
CC(C)c1ccccc1C(C)C,inactive,inactive,inactive,,inactive,inactive,inactive,inactive,inactive,inactive,inactive,,inactive,inactive,,,,inactive,inactive,inactive
CCCCCC/C=C\CCCCCCCC(=O)O,inactive,inactive,inactive,,inactive,inactive,inactive,inactive,inactive,inactive,inactive,inactive,inactive,,,,inactive,inactive,inactive,inactive
NCCc1ccn[nH]1,inactive,inactive,inactive,,inactive,,,,inactive,,inactive,inactive,inactive,inactive,,,,inactive,inactive,inactive
CCN1CCN(C(=O)N[C@@H](C(=O)N[C@@H]2C(=O)N3C(C(=O)O)=C(CSc4nnnn4C)CS[C@H]23)c2ccc(O)cc2)C(=O)C1=O,inactive,inactive,inactive,inactive,inactive,inactive,inactive,,inactive,,,inactive,inactive,inactive,,,inactive,inactive,inactive,
CCCC(CC)c1ccccc1 (configuration not stated),inactive,inactive,,inactive,inactive,inactive,inactive,inactive,inactive,inactive,inactive,inactive,inactive,inactive,inactive,inactive,,inactive,inactive,
CC(C)C(C)(C)C(C)(C)C(C)(C)S,inactive,inactive,inactive,,inactive,inactive,inactive,,inactive,,inactive,inactive,,,,,inactive,inactive,,
CCCc1c(OCCCOc2ccc(OCC(=O)O)cc2)ccc(C(C)=O)c1O,inactive,inactive,,inactive,,40.8 µM (active),,,54.9 µM (active),,inactive,,inactive,inactive,inactive,inactive,inactive,,inactive,inactive
Fc1ccccc1[C@@H](F)COC1CCC(Nc2ncnc3[nH]ncc23)CC1 (some centres not stated),inactive,inactive,,inactive,,,inactive,,inactive,inactive,inactive,,inactive,inactive,inactive,inactive,inactive,,inactive,inactive
